Each structure is given as a SMILES string. Where “and” joins values, the source holds several entries; their conditions need not be identical. Identical values can stand only once. Inconclusive results are not listed. A number with no mark means an inactive call. Calls of active or inactive are those of the source. The call rests on the fitted dose curve; in most records, active means well fitted inhibition curve with a large enough effect; inconclusive means small, poorly fitted or top-dose-only effect; inactive means flat fitted curve, though single readings scatter.

Results on 16 molecules are retold here after PubChem BioAssay (NCATS).

The subject of test [1] is CRL-7250. Description: Cytotoxic Profiling of Annotated Libraries Using Quantitative High-Throughput Screening (AID 1296008). Further: potency means the concentration at half of the fitted maximal effect. On max response: on the % scale 0 is the no-effect control and ±100 the full control effect. To be noted: Five cell lines viability, CellTiter-Glo ATP luminescence, 48-72 h; max response: stronger effect = lower value. The essentials:
(§1)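 Cells exposed to compounds for 48 or 72 hr at 37 degrees Celsius. Viability read as ATP-coupled luminescence with CellTiter-Glo after 10 min at room temperature.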

The subject of test [2] is HaCat. The description is as above. To be noted: Five cell lines viability, CellTiter-Glo ATP luminescence, 48-72 h; max response: stronger effect = lower value. Put shortly: as §1
(In general: ATP-based viability assays read luminescence as a measure of living cells.)

For test [3], the system named is NIH3T3. The description is as above. The settings on record: Five cell lines viability, CellTiter-Glo ATP luminescence, 48-72 h; max response: stronger effect = lower value. Put shortly: as §1
In test [4] the test system is TAB165. The test is described as follows: qHTS profiling for inhibitors of Plasmodium falciparum proliferation (AID 504749). Further: potency means the concentration at half of the fitted maximal effect. To be noted: P. falciparum in erythrocytes, SYBR Green DNA, 72 h; series mostly up to 28.7 µM. The essentials:
(§2)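 P. falciparum-infected erythrocytes (0.3% parasitemia, 2.5% hematocrit) incubated with compound 72 h at 37 C, 5% CO2. Parasite DNA detected by SYBR Green after lysis, overnight at room temperature; normalised to 0.29 uM artemisinin and DMSO.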
(In qHTS, concentration-response curves come from the screen itself.)

The test system of test [5] is W2. The description is as above. The settings on record: P. falciparum in erythrocytes, SYBR Green DNA, 72 h; series mostly up to 28.7 µM. Put shortly:
as §2

In test [6] the test system is HEK293. The test is described as follows: Cytotoxic Profiling of Annotated Libraries Using Quantitative High-Throughput Screening (AID 1296008). Further: potency means the concentration at half of the fitted maximal effect. On max response: on the % scale 0 is the no-effect control and ±100 the full control effect. To be noted: Five cell lines viability, CellTiter-Glo ATP luminescence, 48-72 h; max response: stronger effect = lower value. The essentials: as §1
Test [7] relates to HACAT. Description: qHTS assay to identify novel small-molecules to repurpose for Merkel cell carcinoma treatment (AID 1296009). To be noted: MCC and control cell lines, CellTiter-Glo viability, 72 h. Put shortly:
(§3)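 Cells were treated for 72 hr at 37 degree celsius with compounds in 8- or 11-point dose response. Viability was read by CellTiter-Glo luminescence, normalized to no-cell (cytotoxicity) and DMSO controls.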

Test [8] concerns KB-3-1. The test is described as follows: Cytotoxic Profiling of Annotated Libraries Using Quantitative High-Throughput Screening (AID 1296008). Further: potency means the concentration at half of the fitted maximal effect. On max response: on the % scale 0 is the no-effect control and ±100 the full control effect. To be noted: Five cell lines viability, CellTiter-Glo ATP luminescence, 48-72 h; max response: stronger effect = lower value. Put shortly: as §1
In test [9] the test system is HEK293T. The test is described as follows: qHTS assay to identify novel small-molecules to repurpose for Merkel cell carcinoma treatment (AID 1296009). To be noted: MCC and control cell lines, CellTiter-Glo viability, 72 h; at 44.8 µM (top of the series) unless noted. Put shortly: as §3
Test [10] concerns TAB113. Description: qHTS profiling for inhibitors of Plasmodium falciparum proliferation (AID 504749). Further: potency means the concentration at half of the fitted maximal effect. To be noted: P. falciparum in erythrocytes, SYBR Green DNA, 72 h; series mostly up to 28.7 µM. The essentials:
as §2

[11] abbreviates: at 44.8 µM (top of the series) unless noted.
Further: nearly all actives have a fitted effect of over 60% in size.

`Nc1nc(N)c(N=O)c(OCC2CCCCC2)n1`: the figures for the Potency in test [1] and in test [3] were 14.8 µM (active) and 16.6 µM (active), respectively. In addition, in [2], the max response was -17.6%.
For the molecule `CCCCC(CC)COC(=O)C(C#N)=C(c1ccccc1)c1ccccc1` (stereo not drawn), the Potency in test [4] is 8.91 µM (active); in [5], 6.75 µM (active); in [6] it was 18.8 µM (active). For the same molecule, the max response in test [2] is -0.998%; in [3] it was -1.9%. The molecule was classed as inactive in test [2], in test [3] and in test [7] (setting [11]).
For `NCCCCNCCCN`, in test [1], the max response is -45.5%. Also, the molecule was classed as inactive in [2] and in [7] (setting [11]).
Take `O=c1ccc2ccc(O)c(O)c2o1`: the call in test [6], in [2], in test [8], in test [7] (setting [11]) and in test [9] was inactive. For the same molecule, in test [3], the max response was -1.87%.
As for `CCCCN(CCCC)CCC(O)c1cc2c(Cl)cc(Cl)cc2c2cc(C(F)(F)F)ccc12` (stereo not drawn), the Potency in test [10] and in [4] was 0.0079 µM (active) in each case.
For `CCCc1cc(=O)[nH]c(=S)[nH]1`, the Potency result in [10], in test [4] and in test [5] was “inactive” each time. The max response is 1.74% and -1.3% in [1]; 2.66% in test [6]; 0.476% in test [8]. Moreover, in test [8], the result was inactive. Further, the outcome in [3] is “inactive; activator”.
On to `NC(=NCc1ccccc1)NC(=O)c1nc(Cl)c(N)nc1N`, for which the values for the max response in test [6] and in [3] were -5.25% and 3.69%, respectively. Also, the outcome in [2] and in test [7] (setting [11]) was “inactive; activator” in each case.
In the case of `O=Nc1c(-c2c(O)[nH]c3cc(Br)ccc23)[nH]c2ccccc12`, the Potency in test [6] was 14.8 µM (active); in [2] it was 11.8 µM (active); in [8], 13.2 µM (active).
On to `NNc1nncc2ccccc12`, for which, in [5], the Potency was 3.22 µM (active). Moreover, the result in test [7] (at 17.4 µM (top of the series)) and in [7] (at 44.8 µM (top of the series)) was inactive. In test [9], the outcome was “inactive [at 17.4 µM]”.
Take `CNC[C@@H](O)[C@@H](O)[C@H](O)[C@H](O)CO`: the Potency result in [10], in test [4] and in test [5] was “inactive” each time. In addition, the molecule was classed as inactive in [1], in test [6], in test [2], in test [3], in test [7] (setting [11]) and in test [9].
Turning to `O=c1oc2cc(O)ccc2s1`, the Potency entry in [10] and in test [4] was “inactive” throughout. Besides, the figures for the max response in test [1], in test [6] and in test [3] were 4.4%, -4.04% and -4.48%, respectively. Further, the molecule was called inactive in test [2] and in [7] (setting [11]).
Consider `O=C(O)c1cccc(-c2noc(-c3ccccc3F)n2)c1`, for which the Potency entry in test [10], in test [4] and in test [5] was “inactive” throughout. For the same molecule, the outcome in test [1], in test [2] and in [7] (setting [11]) was inactive. Further, the max response in [2] was -27.5% and -24.9%; in test [8], -19.9% and 8.42%; in test [3], -7.81%.
As to `C=CCc1cc(OC)c(O)c(C(=O)NCCO)c1`, the Potency entry in test [10], in [4] and in test [5] was “inactive” in each case. For the same molecule, the max response is -0.342% in test [6]; -2.64% in test [2]; 8.32% and 9.16% in test [8]; -1.28% and -4.54% in [3]. In addition, the molecule was called inactive in [2] and in test [7] (setting [11]).
In the case of `Cc1c(OCC(F)(F)F)ccnc1CS(=O)c1nc2ccccc2[nH]1` (stereo not drawn), the Potency entry in test [10] and in [4] was “inactive” in each case. Further, the max response is -8.7% and 2.17% in test [1]; 3.36% in test [6]; 1.81% and 4.74% in test [3]. The molecule was called inactive in test [2] and in test [7] (setting [11]).
As to `O=C(O)c1cn(-c2ccc(F)cc2)c2cc(N3CCNCC3)c(F)cc2c1=O`, the Potency result in test [10] was “inactive”. Moreover, the Potency in test [5] was 10.7 µM (active). The max response is 3.53% and 1.39% in [1]; -4.73% in [6]; -14.9% in test [2]; -0.0226% and -6.36% in test [3].
As for `COc1c(O)cc2c(c1O)[C@@H]1O[C@H](CO)[C@@H](O)[C@H](O)[C@H]1OC2=O`, the call in test [1], in [6] and in test [9] was inactive. The max response is -11.1% and -23.6% in [2]; -9.83% and 0.115% in [3].
